DAX1 inh-1: inhibitors of human orphan nuclear receptor DAX1 (NR0B1) | HEK293 Gal4-DAX1 luciferase reporter, luminescence | inhibition, % at 6.75 µM | 340,000 tested, 0.99% active;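 active = inhibition above the mean over all tested compounds plus 3 SD, cut at about 4.2% in these data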;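 note: 0% = DAX1-transfected cells with DMSO and 100% = empty-vector control cells with DMSO; inhibition shows as a rise in luminescence from relieved DAX1 repression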
hgDAF-12 ag: activates the H. glycines DAF-12 receptor ligand-binding domain. HEK293 GAL4-hgDAF12 UAS-luciferase reporter, agonist luminescence; normalized to butyrate control. activation, % at 6.8 µM. 370,000 tested, 1.8% active. AID 687014;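 active = activation above a cutoff set at the mean of all screened compounds plus 3 SD, cut at about 10% in these data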;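 note: 0% = DMSO wells and 100% = sodium butyrate wells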
DAX1 inh-2: blocks DAX1 repression of SF-1 activated StAR promoter; HEK293T StAR-luciferase reporter, SF-1/DAX-1 repression relief; inhibition, % at 6.8 µM; 370,000 tested, 1.1% active; AID 652010;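 active = inhibition above the mean over all tested compounds plus 3 SD, cut at about 3.6% in these data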;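 note: 0% = DAX-1 cells with DMSO and 100% = cells lacking DAX-1 with DMSO; higher inhibition means more luminescence from relief of DAX-1 repression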
hcDAF-12 act: activators of H. contortus DAF-12 nuclear receptor. HEK293 hcDAF-12 lit1-tk-luc reporter, luminescence; 0% DMSO, 100% Δ7-dafachronic acid. activation, % at 6.8 µM. AID 652067. 370,000 tested, 1.4% active;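 active = activation above the mean of all tested compounds plus 3 SD, cut at about 5.5% in these data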;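 note: 100% = response to 3 µM Δ7-dafachronic acid high control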
ssDAF-12 act: activates DAF-12 receptor from parasite S. stercoralis. HEK293 ssDAF-12/GRIP1 lit1-tk-luc reporter, luminescence; % of 3 µM dafachronic acid response. activation, % at 6.8 µM. 370,000 tested, 1% active. AID 652126;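 active = activation above the mean over all tested compounds plus 3 SD, cut at about 0.9% in these data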;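 note: 0% = DMSO-only wells and 100% = 3 µM delta7-dafachronic acid wells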
LXR ag: LXR-beta agonism as hcDAF-12 counter-screen; shares compounds with hcDAF-12 act; HEK293 Gal4-LXR tk-luc reporter, luminescence, 24 h; normalized: DMSO 0%, positive control 100%; activation, % at 6.8 µM; 3,400 tested, under 10 active; AID 743027;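 active = mean percent activation of the reporter above a cutoff set as the average over tested compounds plus their standard deviation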
Target sequence (P55055 whole entry, looked up, the tested form may be a part): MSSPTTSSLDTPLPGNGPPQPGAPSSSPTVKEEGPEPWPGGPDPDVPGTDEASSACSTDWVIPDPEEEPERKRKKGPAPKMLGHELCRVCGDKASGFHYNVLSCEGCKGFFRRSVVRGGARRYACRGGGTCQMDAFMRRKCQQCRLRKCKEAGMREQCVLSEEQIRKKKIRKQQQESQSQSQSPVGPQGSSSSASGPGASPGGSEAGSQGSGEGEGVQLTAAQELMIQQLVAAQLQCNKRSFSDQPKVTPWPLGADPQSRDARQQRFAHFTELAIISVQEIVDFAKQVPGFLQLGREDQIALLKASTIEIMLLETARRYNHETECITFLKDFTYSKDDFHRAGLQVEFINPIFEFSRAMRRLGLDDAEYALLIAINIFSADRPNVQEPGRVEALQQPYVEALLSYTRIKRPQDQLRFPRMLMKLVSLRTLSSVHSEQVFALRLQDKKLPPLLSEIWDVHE
hcDAF12 conf: confirmation of H. contortus DAF-12 agonists; shares compounds with hcDAF-12 act; HEK293 hcDAF-12 lit1-tk-luc reporter, luminescence; % of Δ7-dafachronic acid response; activation, % at 6.8 µM; 3,400 tested, 61% active; AID 743032;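 active = mean activation across triplicate tests above the threshold derived from the earlier primary screen, cut at about 5.5% in these data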;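 note: 0% = DMSO only wells and 100% = 3 µM Δ7-dafachronic acid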
* hit, by the source's call; / = no result given. Only some compounds are listed: those with a hit (about 4.1% of all), similar ones and a draw of the others.

SMILES | DAX1 inh-1 | hgDAF-12 ag | DAX1 inh-2 | hcDAF-12 act | ssDAF-12 act | LXR ag | hcDAF12 conf
CCOC(=O)[C@]12CCCC=C1N(CCCOC)C(=O)[C@@H]2CC(=O)NCc1ccc(OC)c(OC)c1 | / | -2 | -1 | -2 | -1 | / | /
Cc1csc(NC(=O)c2cccnc2Cl)n1 | 3 | 5 | 0 | 8.7* | 1.1* | 1 | 11*
O=C(c1ccccc1)c1cc2ccccc2oc1=O | 0 | 3 | 1 | 6.9* | 0 | 0 | 5
CC1(C)Cc2nc3sc(C(=O)NCCO)c(N)c3cc2CO1 | 2 | 5 | 0 | 1 | -1 | / | /
Cc1cc(C)c2nc(/N=C(\N)NC(=O)c3ccccc3)nc(C)c2c1 | 2 | 5 | 1 | 6.9* | 0 | 0 | 2
[O-][n+]1c2ccccc2c2n1CCCN=C2c1ccc(Cl)cc1 | 2 | 3 | 2 | 8.0* | 1 | 0 | 8.6*
O=C(Nc1nc(-c2cc(F)ccc2F)cs1)c1ccccn1 | 0 | 4 | -1 | 2 | -1 | / | /
Cc1ccc(C(=O)c2oc3ccccc3c2N)cc1 | 2 | 11* | 1 | 9.5* | 1 | 1 | 9.7*
O=C(COC(=O)c1cc([N+](=O)[O-])ccc1Cl)NC1CCCC1 | 1 | 1 | 0 | 10* | 0 | 0 | 0
COc1ccc2c3c([nH]c2c1)C1CC2C(CC(O)C(OC)C2C(=O)O)CN1CC3 (centres undefined) | 2 | 3 | 0 | 7.0* | -1 | 0 | -1
COc1ccc(Cn2ccc3ccc(-c4ccc5ccn(C(=O)c6ccccc6C)c5c4)cc32)cc1 | / | 4 | -1 | -1 | -1 | / | /
Cc1ccc(-n2c(Cc3cccs3)nnc2SCc2ccc([N+](=O)[O-])cc2)cc1 | / | -3 | -1 | -3 | -2 | / | /
CCN(CC)c1ccc(/C=C(\C#N)c2ccccn2)cc1 | -2 | / | / | / | / | / | /
O=C(Cc1ccc(O)cc1)NC1CCCCCC1 | 0 | 8 | 1 | 6.8* | 0 | 0 | 4
Cc1cc(C)n(-c2ncnc3sc4c(c23)CCCC4)n1 | 1 | 0 | 1 | 7.4* | 0 | 0 | 2
C/C(=N\NC(=O)c1n[nH]c2c1CCC2)c1ccco1 | / | 8 | 1 | 11* | 0 | 1 | 5
COc1ccc2nc3sc(C(=O)NCCCN4CCc5ccccc5C4)cc3cc2c1 | -1 | 4 | 2 | 8.0* | 1 | 0 | 6.8*
COC(=O)[C@@H]1[C@H](O[Si](C)(C)C(C)(C)C)[C@H]2O[C@H]2C[C@H]1S(=O)(=O)c1ccccc1 | / | -3 | / | -1 | -2 | / | /
COc1cc(C(C#N)N2N=C(c3ccccc3)CC2c2ccccc2)ccc1O (centres undefined) | 1 | 12* | 1 | 7.9* | 1.4* | 0 | 3
CC(C)c1cc(C(C)C)c(S(=O)(=O)NCC(=O)N2CCN(c3ncccn3)CC2)c(C(C)C)c1 | / | 3 | -1 | -2 | -1 | / | /
Cn1c(Nc2ccccc2)nc2ccccc21 | 1 | 1 | 0 | -1 | -1 | / | /
O=C(NCCc1c[nH]c2ccccc12)OCc1cn(Cc2ccc(F)c(F)c2)nn1 | / | 0 | 0 | 4 | -1 | / | /
CCCCCCCCN1CCS(=O)(=O)N(Cc2ccc(Cl)cc2)C(C(=O)OC)C1 (centres undefined) | / | -2 | 1 | 0 | -1 | / | /
Cc1ccc2c(c1)C1CS(=O)(=O)N(C3CCCC3)CN1C2 (centres undefined) | / | 5 | 1 | 5 | -1 | / | /
O=C(Nc1cccnc1Cl)c1cccnc1Cl | 0 | 0 | 0 | -1 | -2 | / | /
SMILES | DAX1 inh-1 | hgDAF-12 ag | DAX1 inh-2 | hcDAF-12 act | ssDAF-12 act | LXR ag | hcDAF12 conf
Clc1ccc(-c2nc3c4ccccc4ccn3c2Cc2ccsc2)cc1 | / | 8 | 2 | 8.8* | 0 | 0 | 5.8*
COc1cccc(C(=O)N[C@H](C(=O)N2CCC[C@H]2C(=O)NC2CCCC2)C2CCCCC2)c1 | / | 1 | -1 | -1 | -1 | / | /
NC(=O)c1ccsc1NC(=O)COC(=O)c1ccc(Cl)nc1 | 1 | 0 | 1 | -2 | -1 | / | /
COC(=O)[C@]12C[C@H](CC(=O)NCc3cccs3)C(=O)N(Cc3cccc4ccccc34)C1=C[C@H](COCc1ccccc1)O[C@@H]2C | / | 0 | -1 | 1 | -1 | / | /
CC(=O)n1cc(/C=C2/N=C(c3ccccc3)OC2=O)c2ccccc21 | 2 | 2 | 0 | 6.7* | 0 | 0 | 4
CCCCCN1C(=O)/C(=C/c2c(N3CCc4ccccc4C3)nc3ccccn3c2=O)SC1=S | 6.0* | 6 | 2 | 6.8* | 0 | 0 | 5
COC(=O)[C@]12C[C@H](CC(=O)NCc3cccc(C(F)(F)F)c3)C(=O)N(Cc3ccccc3)C1=C[C@H](C(C)C)O[C@@H]2C1CC1 | / | 2 | 1 | -2 | -1 | / | /
Clc1ccc(-c2cnn3c(-c4ccncc4)ccnc23)cc1 | 4 | 13* | 3 | 7.2* | 0 | 2 | 8.4*
CCCCC1OC(CCc2ccccc2)CC2=C1C(=O)OC(C)(C)O2 (centres undefined) | / | -1 | 0 | 1 | -1 | / | /
C=CC[C@@H](CC(=O)N(CCO)Cc1ccccc1)C(=O)N[C@H](COC(=O)[C@@H](CC=C)Cc1ccc(F)cc1)c1ccccc1 | 0 | 0 | -1 | 7.6* | -1 | 0 | 1
COc1ccc(C(=O)[C@H]2[C@H]3C(=O)N(c4ccc(OC(C)=O)cc4)C(=O)[C@H]3C3C=CC=NN32)cc1 (some centres undefined) | 3 | 2 | -1 | -1 | 0 | / | /
COc1ccc(-c2nnc(SCC(=O)Nc3cc(C)on3)n2N)cc1OC | 0 | 0 | 0 | -2 | 0 | / | /
COC(=O)c1scc(C)c1NC(=O)c1ccc(Cl)cc1 | -1 | / | / | / | / | / | /
O=C(NNc1nc2ccccc2o1)c1ccccc1 | / | 11* | 2 | 8.2* | 0 | 1 | 4
O=C(COC(=O)c1ccc2c(c1)C(=O)N(Cc1ccncc1)C2=O)Nc1ccccc1[N+](=O)[O-] | 0 | 1 | 1 | 7.0* | 0 | 0 | 6.2*
Cc1cc(Oc2cccnc2)ccc1NC(=O)Cc1cn(C)c2ccccc12 | / | -1 | 0 | 0 | -2 | / | /
Cc1ccc(C(=O)Nc2nc3ccccc3n2CCN2CCCC2)cc1 | 1 | 14* | 4.3* | 9.1* | 2.7* | 1 | 8.5*
CCN(CC)c1ccc(NC(=O)/C=C\c2ccccc2Cl)cc1 | 1 | 7 | 1 | -1 | -2 | / | /
CCC(=O)Oc1ccc(-c2cnc3ccccc3n2)cc1 | 1 | 11* | 3 | 7.1* | 1 | 2 | 10*

Screening data deposited in PubChem BioAssay by The Scripps Research Institute Molecular Screening Center.
